# Experimental data published in PubChem BioAssay.
# Values without a mark were called inactive. Calls of active or inactive are those of the source. Rule as the data show it: active = inhibition above about 44%; inactive = the rest.
# Molecular target: Steroidogenic factor 1 (Homo sapiens) (UniProt Q13285)
# Assay: SF1 (NR5A1) inverse agonists, counter-screen for LRH-1 inverse agonist project, cell-based, luminescence, high throughput (AID 651614);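 also: cells cotransfected with StAR promoter reporter and SF1 expression vector; 0% = vehicle on cells with receptor and 100% = vehicle on cells lacking receptor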
# Conditions: cell-based SF1 luciferase reporter, at 3.6 µM, active compounds read high
# Chain of Steroidogenic factor 1 (Homo sapiens) (Q13285 whole entry, looked up): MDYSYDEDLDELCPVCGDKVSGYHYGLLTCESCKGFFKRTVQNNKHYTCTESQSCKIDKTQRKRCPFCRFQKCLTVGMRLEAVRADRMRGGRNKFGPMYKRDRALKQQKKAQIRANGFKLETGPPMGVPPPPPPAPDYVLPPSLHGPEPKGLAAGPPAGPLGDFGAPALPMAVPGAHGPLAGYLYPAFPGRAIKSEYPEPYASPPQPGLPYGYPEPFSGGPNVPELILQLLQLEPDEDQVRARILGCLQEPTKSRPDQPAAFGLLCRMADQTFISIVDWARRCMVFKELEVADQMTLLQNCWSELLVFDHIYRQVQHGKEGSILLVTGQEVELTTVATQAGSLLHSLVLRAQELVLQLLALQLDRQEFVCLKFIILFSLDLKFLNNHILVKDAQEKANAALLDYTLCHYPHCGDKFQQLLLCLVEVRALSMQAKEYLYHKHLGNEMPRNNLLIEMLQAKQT
row,SMILES,inhibition
1,Cc1cccc(-n2c(CNC(=O)c3ccccc3)nnc2SCC(=O)Nc2nccs2)c1,17.1%
2,CN(C)CCNc1ccc2nnn3c4ccc(O)cc4c(=O)c1c23,71.5% (active)
3,Cc1sc2ncnc(NCC3COc4ccccc4O3)c2c1C (configuration not stated),46.1% (active)
4,Cc1nc2ccc(NC(=O)c3cc(S(=O)(=O)N(C)c4ccccc4)ccc3Cl)cc2s1,59.5% (active)
5,CN(C)CCN1C(=O)c2cccc3cc([N+](=O)[O-])cc(c23)C1=O,84.4% (active)
6,CCc1c(C)nc2ncnn2c1NCCc1ccc(OC)cc1,66.2% (active)
7,Cc1c(C(C)C)c(=O)n(-c2ccc(S(=O)(=O)NCc3ccccc3)cc2)n1C,55.1% (active)
8,O=C(CSc1nnnn1C1CC2CCC1C2)Nc1ccnc2ccccc12 (configuration not stated),56.1% (active)
9,CC1(C)CC(N2CCCC2)=CC(=[N+]2CCCC2)C1,55.2% (active)
10,CC1(C)CC(N2CCCC2)=CC(=[N+]2CCCCC2)C1,54.3% (active)
11,COc1ccc(-c2coc3c(C(=O)NCc4ccc(OC)c(OC)c4)cccc23)c(C)c1,49% (active)
12,COc1ccc(CC(=O)Nc2cccc(S(=O)(=O)N3CCCCCC3)c2)cc1OC,53.4% (active)
13,Clc1ccc(-c2nnc(CSc3nnc(-c4cccs4)n3Cc3ccccc3)o2)cc1,48.9% (active)
14,O=C(CSc1nnc(Cn2nnc3ccccc32)o1)N(Cc1ccc(F)cc1)c1ccccc1,56.7% (active)
15,CC(C)C(=O)NC(c1ccc(Cl)cc1Cl)c1ccc2cccnc2c1O (configuration not stated),41.4%
16,Cc1ccc(S(=O)(=O)CC2CSc3nc4ccccc4n32)cc1 (configuration not stated),54.6% (active)
17,O=C(Nc1nonc1NC(=O)c1cccs1)c1cccs1,66% (active)
18,CCN(CC)C1=CC(=[N+]2CCCC2)CC(C)(C)C1,57.5% (active)
19,CCCOc1ccc(Cc2c(Cl)nc(SC)nc2NC)cc1,55.9% (active)
20,COc1cccc2c1C(=O)c1c(O)c3c(c(O)c1C2=O)CC(O)(C(C)=O)CC3OC1CC(O)C(O)C(C)O1 (configuration not stated),17.4%
21,CCN(CC)S(=O)(=O)c1cc(NC(=O)CNc2cccc(S(=O)(=O)N3CCCC3)c2)ccc1C,54.9% (active)
22,Fc1ccc(NC(=S)N2CCCN(c3ccc(C(F)(F)F)cn3)CC2)c(F)c1,57.8% (active)
